Measured values reported in PubChem BioAssay.
Activity calls are given as the source filed them.

Tests used:
[1] = anti-His antibody binders, primary screen, artefact control for SMM control protein annotation, biochemical, small-molecule microarray, 635 nm fluorescence (AID 1128); conditions: anti-His Alexa647 antibody binding, higher = more signal;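 further: score merges feature fluorescence with signal-to-noise for each printed compound spot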
[2] = test system: Human papillomavirus type 1a E7 protein (residues 1-88); assay: HPV1a E7 small-molecule binders, primary screen, biochemical, small-molecule microarray, residues 1-88, 635 nm (AID 1129); conditions: small-molecule microarray binding, fluorescence 635 nm; higher = more signal
[3] = target: Focal adhesion kinase 1 (Homo sapiens) (UniProt Q05397); assay: small-molecule microarray binders of FAK, primary screen, biochemical, 635/667 nm fluorescence, BSA, DTT (AID 1130); conditions: PTK2 binding, 635 nm fluorescence, higher = more signal;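 further: composite of spot emission at 667 nm and signal to noise over triplicate slides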
[4] = test system: Fibrinogen (Alexa647-labelled); assay: fibrinogen binders on compound microarrays, profiling panel, artefact control for SMM control-protein annotation, biochemical, small-molecule microarray, 635/667 nm fluorescence (AID 1131); conditions: fibrinogen-A647 binding fluorescence, higher = more signal;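 further: z-score merges 667 nm fluorescence with per-spot signal-to-noise over triplicate slides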
[5] = target: Follistatin (Homo sapiens) (UniProt P19883); assay: follistatin binders on small-molecule microarrays, primary screen, biochemical, small-molecule microarray, 635/667 nm fluorescence (AID 1132); conditions: FST binding, 635 nm fluorescence, higher = more signal
[6] = target: Fibroblast growth factor 2 (Homo sapiens) (UniProt P09038); assay: FGF2 binders on small-molecule microarrays, primary screen, biochemical, small-molecule microarray, 635/667 nm fluorescence (AID 1133); conditions: small-molecule microarray binding, FGF2, fluorescence 635/667; higher = more signal
[7] = mitochondrial membrane potential change in A549 cells, profiling panel, cell-based, JC-1 fluorescence, basal, 24 h, 100 nL (AID 1138); conditions: higher = more signal;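 further: A549 lung adenocarcinoma cells under basal conditions with no added stimulus; test concentration not given here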
Lefty1 = Lefty1 binders on small-molecule microarrays, primary screen, biochemical, small-molecule microarray, 635/667 nm fluorescence (AID 1139); conditions: small-molecule microarray binding, fluorescence 635/667; higher = more signal
[8] = test system: wheat germ agglutinin (Triticum aestivum), Alexa647-labelled; assay: wheat germ agglutinin binders on compound microarrays, profiling panel, artefact control for SMM control-protein annotation, biochemical, small-molecule microarray, 635/667 nm fluorescence (AID 1140); conditions: WGA-A647 binding, 635 nm fluorescence, higher = more signal;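 further: score merges 667 nm feature emission with signal to noise over triplicate slides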
[9] = target: Luciferin 4-monooxygenase (Photinus pyralis) (UniProt P08659); assay: firefly luciferase enzyme inhibitors, primary screen, biochemical, luminescence, purified enzyme, 2006 set (AID 1141); conditions: SteadyGlo luminescence, 30 min, higher = more signal, called active from +8 up or from −8 down;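 further: cell-free assay with purified firefly luciferase at 100 ng per well in PBS; test concentration not given here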
Chain of Luciferin 4-monooxygenase (Photinus pyralis) (P08659 whole entry, looked up): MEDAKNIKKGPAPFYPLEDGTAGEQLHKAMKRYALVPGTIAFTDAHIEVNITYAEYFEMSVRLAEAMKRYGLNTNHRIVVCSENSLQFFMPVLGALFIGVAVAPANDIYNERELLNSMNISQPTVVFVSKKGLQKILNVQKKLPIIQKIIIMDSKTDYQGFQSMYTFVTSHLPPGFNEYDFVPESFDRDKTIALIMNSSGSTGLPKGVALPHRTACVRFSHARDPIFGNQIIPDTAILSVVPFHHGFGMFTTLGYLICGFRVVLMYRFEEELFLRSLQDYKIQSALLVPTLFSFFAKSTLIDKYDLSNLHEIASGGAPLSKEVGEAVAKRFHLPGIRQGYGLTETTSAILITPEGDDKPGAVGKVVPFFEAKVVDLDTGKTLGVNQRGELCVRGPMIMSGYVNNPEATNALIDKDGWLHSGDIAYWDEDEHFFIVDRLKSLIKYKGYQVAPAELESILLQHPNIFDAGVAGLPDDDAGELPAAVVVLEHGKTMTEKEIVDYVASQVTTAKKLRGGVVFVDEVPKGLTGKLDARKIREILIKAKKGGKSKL

Chain of Focal adhesion kinase 1 (Homo sapiens) (Q05397 whole entry, looked up): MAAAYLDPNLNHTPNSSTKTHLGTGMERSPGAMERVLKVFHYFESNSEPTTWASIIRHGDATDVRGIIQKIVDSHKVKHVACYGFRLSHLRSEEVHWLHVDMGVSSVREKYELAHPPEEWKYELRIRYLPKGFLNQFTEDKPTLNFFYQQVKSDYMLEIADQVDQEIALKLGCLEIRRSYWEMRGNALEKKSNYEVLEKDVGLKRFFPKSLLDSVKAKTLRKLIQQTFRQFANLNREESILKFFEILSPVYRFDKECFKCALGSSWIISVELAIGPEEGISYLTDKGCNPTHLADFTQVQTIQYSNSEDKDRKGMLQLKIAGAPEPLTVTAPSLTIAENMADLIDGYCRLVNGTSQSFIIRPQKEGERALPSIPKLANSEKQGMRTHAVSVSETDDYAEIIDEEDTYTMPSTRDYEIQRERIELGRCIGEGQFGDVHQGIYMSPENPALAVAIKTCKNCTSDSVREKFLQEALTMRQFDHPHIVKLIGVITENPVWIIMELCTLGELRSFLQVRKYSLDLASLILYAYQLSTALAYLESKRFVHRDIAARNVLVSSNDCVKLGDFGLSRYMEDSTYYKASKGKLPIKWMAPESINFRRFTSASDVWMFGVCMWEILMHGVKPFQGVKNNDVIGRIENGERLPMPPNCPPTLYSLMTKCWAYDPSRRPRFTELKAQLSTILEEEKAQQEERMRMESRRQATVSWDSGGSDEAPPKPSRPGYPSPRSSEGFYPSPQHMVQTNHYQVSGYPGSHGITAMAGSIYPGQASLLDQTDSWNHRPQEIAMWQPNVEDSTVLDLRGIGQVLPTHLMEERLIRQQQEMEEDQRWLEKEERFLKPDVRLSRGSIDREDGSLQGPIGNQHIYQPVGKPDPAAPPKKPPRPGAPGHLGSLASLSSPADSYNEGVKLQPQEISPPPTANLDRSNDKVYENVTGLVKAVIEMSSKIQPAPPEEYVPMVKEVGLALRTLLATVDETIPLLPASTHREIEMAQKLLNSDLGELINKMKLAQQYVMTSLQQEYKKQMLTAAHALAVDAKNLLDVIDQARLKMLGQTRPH
Chain of Fibroblast growth factor 2 (Homo sapiens) (P09038 whole entry, looked up): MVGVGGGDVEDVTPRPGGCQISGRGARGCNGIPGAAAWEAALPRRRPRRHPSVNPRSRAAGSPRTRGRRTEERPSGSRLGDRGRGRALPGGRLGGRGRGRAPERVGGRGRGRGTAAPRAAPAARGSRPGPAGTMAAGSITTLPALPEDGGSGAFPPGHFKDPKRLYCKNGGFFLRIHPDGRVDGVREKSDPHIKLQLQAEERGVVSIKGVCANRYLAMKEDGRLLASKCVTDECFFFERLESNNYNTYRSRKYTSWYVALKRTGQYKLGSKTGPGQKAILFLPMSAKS
Chain of Follistatin (Homo sapiens) (P19883 whole entry, looked up): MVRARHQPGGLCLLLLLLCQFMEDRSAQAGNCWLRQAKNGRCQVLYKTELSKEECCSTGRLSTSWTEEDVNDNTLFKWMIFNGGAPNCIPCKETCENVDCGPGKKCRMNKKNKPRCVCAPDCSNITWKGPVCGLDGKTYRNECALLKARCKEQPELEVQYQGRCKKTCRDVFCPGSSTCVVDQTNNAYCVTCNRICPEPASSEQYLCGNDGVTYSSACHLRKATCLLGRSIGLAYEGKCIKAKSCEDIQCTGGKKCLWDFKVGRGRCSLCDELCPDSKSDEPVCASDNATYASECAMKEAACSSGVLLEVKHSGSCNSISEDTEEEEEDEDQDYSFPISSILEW

| SMILES | composite z-score [1] | composite z-score [2] | composite z-score [3] | composite z-score [4] | composite z-score [5] | composite z-score [6] | z-score [7] | composite z-score (Lefty1) | composite z-score [8] | z-score [9] |
| --- | --- | --- | --- | --- | --- | --- | --- | --- | --- | --- |
| COC(=O)c1c(CC[C@@H](CO)NC(=O)NCCc2c[nH]c3ccccc23)oc(C(=O)Cc2ccccc2)c1C(=O)OC | 0.108 | 0.27 | 0.131 | 0.273 | 0.368 | 0.251 | -0.364 | 0.456 | 0.0707 | 0.521 (inactive) |
| CC[C@@H]1C=C(C(=O)O)[C@H](c2ccc(C)cc2)N1S(=O)(=O)c1ccc(C)cc1 | -0.479 | 1.23 | 0.827 | 0.915 | 0.163 | 0.0388 | -0.233 | 0.285 | 0.568 | 2.28 (inactive) |
| O=C1N(CCS(=O)(=O)c2ccccc2)c2ccccc2[C@@H]2OC(c3ccc(OCCCO)cc3)=N[C@]12Cc1ccccc1 | 1.65 | 1.19 | 1.05 | 0.959 | 1.43 | 1.71 | 2.29 | 1.18 | 0.668 | -11.5 (active) |
| COCCOC(=O)N1C(=O)[C@@]2(c3cc(C#CC4=CCCCC4)ccc31)[C@H](C(N)=O)[C@H]1C(=O)O[C@H](c3ccccc3)[C@H](c3ccccc3)N1[C@@H]2c1ccc(O)cc1 | 0.753 | 1.18 | 0.671 | 0.958 | 0.886 | 0.58 | -1.1 | 0.553 | 0.686 | -1.98 (inactive) |
| CC(C)CN1C(=O)[C@@]2(c3ccc([N+](=O)[O-])cc3)CC(=O)N(C3CCCCC3)[C@@H]2c2ccc(CO)cc21 | -0.75 | -1.07 | -0.0035 | -1.05 | -1.29 | -0.875 | 0.766 | -0.919 | 0.428 | 0.791 (inactive) |
| CCCC[C@@H]1C[C@H]1[C@@H](NC(=O)c1cccnc1)c1ccc(Cl)cc1 | -1.38 | -2.87 | -0.518 | -2.97 | -2.16 | -2.46 | 0.66 | -2.59 | -1.72 | 0.928 (inactive) |
| COc1ccc([C@H]2C[C@H]3C(Br)=C[C@@]2(CO)C(=O)[C@]32CO2)cc1 | -0.436 | -0.99 | 0.125 | 0.281 | -0.0737 | -0.441 | -0.592 | -0.271 | 0.138 | 0.601 (inactive) |
| C=CCOC(=O)[C@H]1[C@@H]2C(=O)O[C@@H](c3ccccc3)[C@@H](c3ccccc3)N2[C@@H](c2ccc(OCCOC(=O)[C@H]3C[C@H]4C(=O)N[C@@H](CCCCN(C)C)C(=O)N4[C@H]3c3cccc(OCCO)c3)cc2)[C@]12C(=O)Nc1ccc(I)cc12 | 0.977 | 1.18 | 0.205 | 0.571 | 1.35 | 1.36 | -1.66 | 1.6 | 0.705 | -0.49 (inactive) |
| C=C(/C(=C/C[C@H](OC(C)=O)c1ccc(OCCO)cc1)c1cc(C(=O)OC)ccc1OC)C(C)C | 1.16 | 1.08 | 0.413 | 0.812 | 1.13 | 1.58 | 1.75 | 1.55 | 0.307 | -2.33 (inactive) |
| COC(=O)c1c(CC[C@@H](CO)NC(=O)N[C@H](Cc2ccccc2)Cn2cc(-c3ccccn3)nn2)oc(C(C)=O)c1C(=O)OC | 1.52 | -0.178 | 0.0026 | 0.801 | 0.0798 | 0.451 | -0.117 | 0.004 | 0.205 | 0.67 (inactive) |
| COC(=O)[C@@]1(Cc2ccc(OC)cc2)[C@H]2c3cc(C(=O)N4CCCC4)n(CCc4ccc(O)c(O)c4)c3C[C@H]2CN1C(=O)c1ccccc1 | 2.44 | 1.17 | 0.384 | 0.421 | 0.442 | -0.736 | -0.72 | -0.958 | 1.22 | -7.43 (inactive) |
| Cc1ccc(S[C@]2(C(=O)O)CC(=O)N(Cc3ccccc3C(F)(F)F)[C@@H]2c2ccc(CO)cc2I)cc1 | 0.275 | 0.0179 | -0.0066 | 0.0184 | 0.0699 | 0.511 | 0.348 | -0.781 | 0.75 | -0.499 (inactive) |
| COc1cc(CO)cc(I)c1O[C@H]1C=C(C(=O)NCCO)C[C@@H](NC[C@@H]2CCCO2)[C@@H]1O | 0.296 | 0.63 | 0.106 | 0.346 | 0.323 | 0.599 | 0.452 | 0.831 | 0.483 | 0.758 (inactive) |
| O=C1NC(=O)C2C1C=CC(C(O)C1CC=CCC1)N2Nc1ccccn1 (stereo not given) | 1.33 | -0.264 | -0.599 | -0.0881 | 0.585 | 0.582 | 0.692 | 0.616 | 0.763 | -1.13 (inactive) |
| [N-]=[N+]=Nc1ccccc1C[C@]1(C(=O)NCc2ccccc2)N=C(c2ccc(OCCCO)cc2)O[C@H]1c1ccccc1N=[N+]=[N-] | 1.88 | 1.16 | 0.414 | 1 | 0.547 | -0.165 | 1.08 | 0.376 | 0.824 | -3.77 (inactive) |
| CCCC(=O)N(CCc1c[nH]c2ccccc12)[C@@H]1CC(C(=O)NCCO)=C[C@H](Oc2c(I)cc(CO)cc2OC)[C@H]1O | -0.156 | -0.064 | -0.185 | -1.04 | 0.0919 | 0.289 | 1.13 | 0.0596 | 0.302 | -0.437 (inactive) |
